# Inconclusive results are not listed. Activity calls are given as the source filed them. The calls were made as follows: active = hit-call score of the fitted dose curve at least 0.9, where 1 is the maximum; inconclusive = response in the unintended direction; inactive = score below 0.9.
# Target: human Retinoic Acid Receptor gamma (RARg), RARG (gene 5916) (UniProt P13631)
# Assay: ATG_RARg_TRANS: Attagene TRANS-FACTORIAL HepG2 Assay for human Retinoic Acid Receptor gamma (RARg) (AID 2283009)
# In short: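 HepG2, RARg-GAL4 TRANS system, 24 h exposure; reporter mRNA by RT-PCR + CE fluorescence; increase over DMSO.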
# human Retinoic Acid Receptor gamma (RARg), RARG (gene 5916), sequence (P13631 whole entry, looked up): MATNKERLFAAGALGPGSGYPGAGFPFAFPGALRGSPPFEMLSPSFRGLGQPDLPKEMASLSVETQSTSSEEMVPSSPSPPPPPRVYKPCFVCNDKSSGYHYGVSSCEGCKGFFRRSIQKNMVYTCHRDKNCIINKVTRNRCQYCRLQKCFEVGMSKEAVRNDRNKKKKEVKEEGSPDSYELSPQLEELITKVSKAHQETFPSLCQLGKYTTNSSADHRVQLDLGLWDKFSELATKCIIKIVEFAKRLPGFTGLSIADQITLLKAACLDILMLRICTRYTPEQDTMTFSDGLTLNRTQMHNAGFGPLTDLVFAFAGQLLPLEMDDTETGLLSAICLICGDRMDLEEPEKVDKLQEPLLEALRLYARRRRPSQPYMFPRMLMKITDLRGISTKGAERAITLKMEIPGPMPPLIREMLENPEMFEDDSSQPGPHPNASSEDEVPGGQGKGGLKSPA
row,Compound,outcome
1,COC(=O)N(OC)c1ccccc1COc1ccn(-c2ccc(Cl)cc2)n1,inactive
2,CN(C)C(=S)SSC(=S)N(C)C,inactive
3,CC(C)C1(C)N=C(c2nc3ccccc3cc2C(=O)O)NC1=O (stereo unspecified),inactive
4,CO/C=C(/C(=O)OC)c1ccccc1Oc1cc(Oc2ccccc2C#N)ncn1,inactive
5,CC1COC(Cn2cncn2)(c2ccc(Oc3ccc(Cl)cc3)cc2Cl)O1 (stereo unspecified),inactive
6,CCCN(CCC)c1c([N+](=O)[O-])cc(S(N)(=O)=O)cc1[N+](=O)[O-],inactive
7,Cc1ccc(-c2c(Cl)nc(C#N)n2S(=O)(=O)N(C)C)cc1,inactive
8,CCCC1COC(Cn2cncn2)(c2ccc(Cl)cc2Cl)O1 (stereo unspecified),inactive
9,OC(c1ccc(Cl)cc1)(c1cncnc1)c1ccccc1Cl (stereo unspecified),inactive
10,CC(C)Oc1cc(-n2nc(C(C)(C)C)oc2=O)c(Cl)cc1Cl,inactive
11,N#CC(CCc1ccc(Cl)cc1)(Cn1cncn1)c1ccccc1 (stereo unspecified),inactive
12,C#CCOS(=O)OC1CCCCC1Oc1ccc(C(C)(C)C)cc1 (stereo unspecified),inactive
13,O=C(O)COc1nc(Cl)c(Cl)cc1Cl,inactive
14,COc1nc(NC(C)C)nc(NC(C)C)n1,inactive
15,CCCCNC(=O)OCC#CI,inactive
16,Fc1ccc(Oc2ccnc3cc(Cl)cc(Cl)c23)cc1,inactive
17,COc1nc(C)nc(NC(=O)NS(=O)(=O)c2ccccc2CCC(F)(F)F)n1,inactive
19,CC1=C(C(=O)Nc2ccccc2)SCCO1,inactive

# Target: human RAR-related Orphan Receptor beta (RORb), RORB (gene 6096) (UniProt Q92753)
# Sequence (Q92753 whole entry, looked up): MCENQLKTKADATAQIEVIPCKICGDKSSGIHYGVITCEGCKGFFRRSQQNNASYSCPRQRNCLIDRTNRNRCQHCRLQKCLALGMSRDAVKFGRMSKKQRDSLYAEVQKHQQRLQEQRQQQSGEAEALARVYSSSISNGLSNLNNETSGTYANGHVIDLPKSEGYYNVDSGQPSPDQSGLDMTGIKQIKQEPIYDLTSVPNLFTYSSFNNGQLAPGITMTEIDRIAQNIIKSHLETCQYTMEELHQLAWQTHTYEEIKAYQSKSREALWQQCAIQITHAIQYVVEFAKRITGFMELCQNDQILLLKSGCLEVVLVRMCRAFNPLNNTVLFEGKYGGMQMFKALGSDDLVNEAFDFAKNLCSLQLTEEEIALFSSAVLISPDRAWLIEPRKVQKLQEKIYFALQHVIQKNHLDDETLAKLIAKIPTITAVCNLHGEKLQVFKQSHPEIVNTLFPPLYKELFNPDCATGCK
# Assay: ATG_RORb_TRANS: Attagene TRANS-FACTORIAL HepG2 Assay for human RAR-related Orphan Receptor beta (RORb) (AID 2283010)
# In short: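 In this TRANS-format test, human HepG2 cells express chimeric NR-Gal4 fusion proteins driving GAL4-UAS reporters. After 24 h dosing, reporter transcripts are measured by fluorescent RT-PCR/capillary electrophoresis, with DMSO as negative control.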
row,Compound,outcome
1,COC(=O)N(OC)c1ccccc1COc1ccn(-c2ccc(Cl)cc2)n1,inactive
2,COc1ccc(C(c2ccc(OC)cc2)C(Cl)(Cl)Cl)cc1,inactive
4,CN(C)C(=S)SSC(=S)N(C)C,inactive
5,COC(=O)C=C(C)OP(=O)(OC)OC,inactive
6,CC(C)C1(C)N=C(c2nc3ccccc3cc2C(=O)O)NC1=O (stereo unspecified),inactive
7,CCCN(CCC)c1c([N+](=O)[O-])cc(S(N)(=O)=O)cc1[N+](=O)[O-],inactive
8,Cc1ccc(-c2c(Cl)nc(C#N)n2S(=O)(=O)N(C)C)cc1,inactive
9,CC(C)Oc1cc(-n2nc(C(C)(C)C)oc2=O)c(Cl)cc1Cl,inactive
10,C#CCOS(=O)OC1CCCCC1Oc1ccc(C(C)(C)C)cc1 (stereo unspecified),inactive
11,CNC(=S)S,inactive
12,COc1nc(NC(C)C)nc(NC(C)C)n1,inactive
13,CCCCNC(=O)OCC#CI,inactive
14,COc1nc(C)nc(NC(=O)NS(=O)(=O)c2ccccc2CCC(F)(F)F)n1,inactive
16,CC1=C(C(=O)Nc2ccccc2)SCCO1,inactive

# Target: human RAR-related Orphan Receptor gamma (RORg), RORC (gene 6097) (UniProt P51449)
# Sequence (P51449 whole entry, looked up): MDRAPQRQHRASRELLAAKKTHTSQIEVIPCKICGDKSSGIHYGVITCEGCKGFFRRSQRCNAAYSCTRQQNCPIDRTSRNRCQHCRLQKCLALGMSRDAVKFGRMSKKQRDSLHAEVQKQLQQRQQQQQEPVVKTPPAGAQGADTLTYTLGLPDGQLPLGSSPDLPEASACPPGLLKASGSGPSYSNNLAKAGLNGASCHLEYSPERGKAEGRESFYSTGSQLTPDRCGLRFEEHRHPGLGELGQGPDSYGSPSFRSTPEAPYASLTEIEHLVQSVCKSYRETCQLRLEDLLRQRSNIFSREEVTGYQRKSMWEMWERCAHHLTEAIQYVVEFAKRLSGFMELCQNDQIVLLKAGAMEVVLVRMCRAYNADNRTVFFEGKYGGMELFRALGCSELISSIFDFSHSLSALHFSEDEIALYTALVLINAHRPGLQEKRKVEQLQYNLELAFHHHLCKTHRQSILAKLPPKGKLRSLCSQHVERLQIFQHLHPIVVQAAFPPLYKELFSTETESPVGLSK
# Assay: ATG_RORg_TRANS: Attagene TRANS-FACTORIAL HepG2 Assay for human RAR-related Orphan Receptor gamma (RORg) (AID 2283011)
# In short: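 Transient MRTU transfection of HepG2 (TRANS format, exogenous NR-Gal4 chimera). 24 h dosing. Total RNA → oligo(dT) RT → PCR → 6-FAM labelling → HpaI cut → CE. Gain vs DMSO.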
row,Compound,outcome
1,COC(=O)N(OC)c1ccccc1COc1ccn(-c2ccc(Cl)cc2)n1,inactive
2,COc1ccc(C(c2ccc(OC)cc2)C(Cl)(Cl)Cl)cc1,inactive
4,Oc1ccccc1-c1ccccc1,inactive
5,CN(C)C(=S)SSC(=S)N(C)C,inactive
6,COC(=O)C=C(C)OP(=O)(OC)OC,inactive
7,CC(C)C1(C)N=C(c2nc3ccccc3cc2C(=O)O)NC1=O (stereo unspecified),inactive
8,O=C(Nc1ccccc1)Nc1ccnc(Cl)c1,inactive
9,CCCN(CCC)c1c([N+](=O)[O-])cc(S(N)(=O)=O)cc1[N+](=O)[O-],inactive
10,Cc1ccc(-c2c(Cl)nc(C#N)n2S(=O)(=O)N(C)C)cc1,inactive
11,CCCC1COC(Cn2cncn2)(c2ccc(Cl)cc2Cl)O1 (stereo unspecified),inactive
12,OC(c1ccc(Cl)cc1)(c1cncnc1)c1ccccc1Cl (stereo unspecified),inactive
13,CC(C)Oc1cc(-n2nc(C(C)(C)C)oc2=O)c(Cl)cc1Cl,inactive
14,N#CC(CCc1ccc(Cl)cc1)(Cn1cncn1)c1ccccc1 (stereo unspecified),inactive
15,C#CCOS(=O)OC1CCCCC1Oc1ccc(C(C)(C)C)cc1 (stereo unspecified),inactive
16,CNC(=S)S,inactive
17,COc1nc(NC(C)C)nc(NC(C)C)n1,inactive
18,CCCCNC(=O)OCC#CI,inactive
19,COc1nc(C)nc(NC(=O)NS(=O)(=O)c2ccccc2CCC(F)(F)F)n1,inactive
20,CCNc1nc(Cl)nc(NC(C)C)n1,inactive
